Here are results for 36 compounds from the supplement of paper PMC12808144.

Each structure is given as a SMILES string.

The assay has as its system NHEM-hTERT. Put plainly: cell viability relative to DMSO control (fraction of DMSO control); higher = less cytotoxic, active = 0.5 or less. Conditions: 1 µM; 120 h. The essentials: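 Three cell types were screened against 315 approved anti-cancer drugs from TargetMol, acoustically pre-spotted in 384-well plates at 1 µM in duplicate over 120 h: NHEM-hTERT immortalized melanocytes (2500/well), patient-derived Mel-DCC-11 and its resistant subline Mel-DCC-11-R (both 1500/well), all in 40 µl per well. The subline was tested alone and with 8 µM of its selecting drug. Viability, measured by luminescence, was normalised to vehicle controls and averaged across duplicates, with ATPlite 1step as the readout.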
For the compound `CC(/C=C/C=C(\C)C(=O)O[C@@H]1O[C@H](CO[C@@H]2O[C@H](CO)[C@@H](O)[C@H](O)[C@H]2O)[C@@H](O)[C@H](O)[C@H]1O)=C\C=C\C=C(C)\C=C\C=C(/C)C(=O)O[C@@H]1O[C@H](CO[C@@H]2O[C@H](CO)[C@@H](O)[C@H](O)[C@H]2O)[C@@H](O)[C@H](O)[C@H]1O` [Crocin], the cell viability is 1.12 (inactive).
Turning to `N#CC[C@H](C1CCCC1)n1cc(-c2ncnc3[nH]ccc23)cn1` [(R)-Ruxolitinib], the cell viability is 1.1 (inactive).
Next, `CNC(=O)c1cc(Oc2ccc(NC(=O)Nc3ccc(Cl)c(C(F)(F)F)c3)cc2)ccn1` [Sorafenib]: 1.02 (inactive).
The figure for `Nc1nc(=O)c2c([nH]1)NCC(CNc1ccc(C(=O)N[C@@H](CCC(=O)[O-])C(=O)[O-])cc1)N2C=O.[Ca+2]` (stereo partly specified) [Calcium folinate] is 1.16 (inactive); for `COc1cc([C@@H]2c3cc4c(cc3[C@@H](O[C@@H]3O[C@@H]5CO[C@@H](c6cccs6)O[C@H]5[C@H](O)[C@H]3O)[C@H]3COC(=O)[C@H]23)OCO4)cc(OC)c1O` [Teniposide] it is 0.746 (inactive).
On to `Nc1ccn([C@@H]2O[C@H](CO)[C@@H](O)[C@@H]2O)c(=O)n1` [Cytarabine], for which the cell viability is 0.886 (inactive).
For the compound `CC(C)C[C@@H](NC(=O)[C@H](O)[C@@H](N)Cc1ccccc1)C(=O)O.Cl` [Bestatin hydrochloride], the cell viability is 1.08 (inactive).
The figure for `CO[C@H]1C[C@@H]2CC[C@@H](C)[C@@](O)(O2)C(=O)C(=O)N2CCCC[C@H]2C(=O)O[C@H]([C@H](C)C[C@@H]2CC[C@@H](O)[C@H](OC)C2)CC(=O)[C@H](C)/C=C(\C)[C@@H](O)[C@@H](OC)C(=O)[C@H](C)C[C@H](C)/C=C/C=C/C=C/1C` [Rapamycin] is 0.819 (inactive); for `O=NN(CCCl)C(=O)NC1CCCCC1` [Lomustine] it is 0.938 (inactive); for `CC(=O)O[C@@]12CO[C@@H]1C[C@H](O)[C@@]1(C)C(=O)[C@H](O)C3=C(C)[C@@H](OC(=O)[C@H](O)[C@@H](NC(=O)OC(C)(C)C)c4ccccc4)C[C@@](O)([C@@H](OC(=O)c4ccccc4)[C@H]21)C3(C)C` [Docetaxel] it is 0.707 (inactive).
Next, `CCCCCCCCCCCCCCCCCCOCC(O)CO` (stereo unspecified) [Batyl alcohol]: 1.07 (inactive); `COc1ccc(C(Cl)=C(c2ccc(OC)cc2)c2ccc(OC)cc2)cc1` [Chlorotrianisene]: 0.795 (inactive); `COc1cc2c(Oc3ccc4[nH]c(C)cc4c3F)ncnc2cc1OCCCN1CCCC1` [Cediranib]: 0.891 (inactive).
Next, `COc1cc2nccc(Oc3ccc(NC(=O)C4(C(=O)Nc5ccc(F)cc5)CC4)cc3)c2cc1OC.O=C(O)C[C@H](O)C(=O)O`: 0.932 (inactive); `CCS(=O)(=O)N1CC(CC#N)(n2cc(-c3ncnc4[nH]ccc34)cn2)C1` [Baricitinib]: 1.07 (inactive).
`Cc1cn(-c2cc(NC(=O)c3ccc(C)c(Nc4nccc(-c5cccnc5)n4)c3)cc(C(F)(F)F)c2)cn1` [Nilotinib]: the cell viability was 0.969 (inactive).
Turning to `O=C(/C=C\n1cnc(-c2cc(C(F)(F)F)cc(C(F)(F)F)c2)n1)NNc1cnccn1` [Selinexor], the cell viability was 0.73 (inactive).
Next, `CCCCCCNC(=O)n1cc(F)c(=O)[nH]c1=O` [Carmofur]: 1.17 (inactive); `COc1cc2nccc(Oc3ccc(NC(=O)C4(C(=O)Nc5ccc(F)cc5)CC4)cc3)c2cc1OC` [Cabozantinib]: 0.739 (inactive).
Next, `CC1=C(/C=C/C(C)=C/C=C/C(C)=C/C(=O)O)C(C)(C)CCC1` [Tretinoin]: 0.953 (inactive); `C=C(c1ccc(C(=O)O)cc1)c1cc2c(cc1C)C(C)(C)CCC2(C)C` [Bexarotene]: 1.2 (inactive).
Next, `CC=Cc1ccc(OC)cc1` (stereo in doubt) [cis-Anethol]: 0.759 (inactive); `CC(O)(P(=O)([O-])O)P(=O)([O-])O.[Na+].[Na+]` [Sodium etidronate]: 0.984 (inactive).
Regarding `CC(C)=CCC/C(C)=C/CC/C(C)=C/CC/C(C)=C/CC1=C(C)C(=O)c2ccccc2C1=O` [Menatetrenone], the cell viability was 1.02 (inactive).
Next, `CS(=O)(=O)CCNCc1ccc(-c2ccc3ncnc(Nc4ccc(OCc5cccc(F)c5)c(Cl)c4)c3c2)o1` [Lapatinib]: 0.822 (inactive); `Cc1nc(Nc2ncc(C(=O)Nc3c(C)cccc3Cl)s2)cc(N2CCN(CCO)CC2)n1` [Dasatinib]: 0.513 (inactive); `N.N.O=C([O-])C[O-].[Pt+2]` [Nedaplatin]: 1.08 (inactive).
With `Nc1ccn([C@@H]2O[C@H](CO)[C@@H](O)C2(F)F)c(=O)n1` [Gemcitabine], the cell viability was 0.639 (inactive).
With `CCCCc1nc2cc(/C=C/C(=O)NO)ccc2n1CCN(CC)CC` [Pracinostat], the cell viability is 0.747 (inactive).
Turning to `CNC(=O)c1cc(Oc2ccc(NC(=O)Nc3ccc(Cl)c(C(F)(F)F)c3)c(F)c2)ccn1` [Regorafenib], the cell viability is 0.792 (inactive).
The figure for `Nc1cccc2c1C(=O)N(C1CCC(=O)NC1=O)C2=O` (stereo unspecified) [Pomalidomide] is 1.15 (inactive); for `COc1cc2c(cc1O)CC[C@@H]1[C@@H]2CC[C@]2(C)[C@@H](O)CC[C@@H]12` [2-Methoxyestradiol] it is 0.87 (inactive).
Next, `C=CC(=O)Nc1cccc(Nc2nc(Nc3ccc(N4CCN(C(C)=O)CC4)cc3OC)ncc2C(F)(F)F)c1` [Rociletinib]: 0.71 (inactive).
The figure for `CN(CCOc1ccc(CC2SC(=O)NC2=O)cc1)c1ccccn1.O=C(O)/C=C\C(=O)O` (stereo unspecified) [Rosiglitazone maleate] is 1.06 (inactive).
For `CCc1ccc(CCOc2ccc(CC3SC(=O)NC3=O)cc2)nc1.Cl` (stereo unspecified) [Pioglitazone hydrochloride], the cell viability was 1.09 (inactive).
Next, `O=c1ccn([C@@H]2O[C@H](CO)[C@@H](O)[C@H]2O)c(=O)[nH]1` [Uridine]: 1.05 (inactive).
